Source: PubChem BioAssay (NCATS)
Inconclusive results are not listed. Active and inactive are the calls of the source. Unless noted, calls come from the whole dose curve; as a rule, active = well fitted curve in the direction sought with a large enough effect; inconclusive = small, poorly fitted or top-dose-only effect, or another doubt; inactive = no such curve, though single readings can be large; an effect the other way counts as inactive or inconclusive.

How the values were obtained:
[1] = Confirmation and Secondary Assay for Modulators of Hemoglobin Beta Chain Splicing at IVS2 654 locus (AID 910); conditions: HeLa EGFP-654 splicing reporter, GFP fluorescence, 48 h; series mostly up to 46.1 µM;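 note: HeLa cells stably carrying EGFP split by mutant beta-globin IVS2-654 intron; % of control where 0% means no effect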
Outline: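 HeLa cells stably expressing EGFP interrupted by β-globin IVS2-654 intron, seeded overnight in Opti-MEM/2% FCS, then treated 2 days at 37 °C. Restored splicing read as total peak GFP intensity per well by laser scanning cytometry (488 nm excitation, 500–520 nm emission); 500 nM antisense PNA as control.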

[2] = Cell Viability - LYMP2-001 (AID 921); conditions: LYMP2-001 lymphoblastoid cell viability; series mostly up to 92.2 µM; note: nearly all actives have a fitted effect of over 70% in size; note: potency is the fitted concentration of half-maximal effect
Outline: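 Cellular ATP loss read by luciferase luminescence after 24 h compound exposure at 37 C in complete medium. LYMP2-001 lymphoblastoid cells, 2500/well; qHTS concentration-response data fitted with Hill equation for AC50.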

[3] = Confirmation and Secondary Assay for Modulators of Hemoglobin Beta Chain Splicing at IVS2 705 locus (AID 930); conditions: HeLa EGFP-705 splicing reporter, GFP fluorescence, 48 h; series mostly up to 46.1 µM;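 note: HeLa cells stably expressing the EGFP-705 splicing reporter; GFP fluorescence per well restored by corrected splicing of the IVS2-705 intron in EGFP; % of control where 0% means no effect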
Outline: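 Fluorescence gain (488 nm laser, 500-520 nm PMT) reflects restored correct splicing of a mutant IVS2-705 intron inside EGFP in stably transfected HeLa cells after 2-day compound treatment.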

[4] = MultiTox-Fluor Cytotoxicity Assay - LYMP1-001 - Live Cells (AID 947); conditions: LYMP1-001 lymphoblastoid cells, live-cell protease fluorescence viability; series mostly up to 92.2 µM;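 note: 0% = DMSO only and full inhibition = tetraoctylammonium bromide control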
[5] = MultiTox-Fluor Cytotoxicity Assay - LYMP1-002 - Live Cells (AID 955); conditions: LYMP1-002 lymphoblastoid live-cell protease fluorescence viability; series mostly up to 46.1 µM; note: % is set by controls: 0 for no effect and ±100 for the full control effect
Outline: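 Human lymphoblastoid LYMP1-002 cells, 2500/well in complete medium, rested 5 hr at 37 C, then exposed to compounds for 16 hr at 37 C. Live-cell protease cleavage of GF-AFC read by fluorescence (Ex/Em 405/510) after 60 min at room temperature; AC50 from Hill fits.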

[6] = MultiTox-Fluor Cytotoxicity Assay - LYMP1-002 - Dead Cells (AID 960); conditions: LYMP1-002 lymphoblastoid cells, dead-cell protease fluorescence; series mostly up to 46.1 µM; note: nearly all actives have a fitted effect of over 60% in size; note: potency is the fitted concentration of half-maximal effect
Outline: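 Human lymphoblastoid cells (LYMP1-002), 2500/well in complete medium, were exposed to compounds for 16 hr at 37 C. Dead-cell protease activity was read as bis-AAF-R110 fluorescence (Ex/Em 485/520), normalized to DMSO and 15 uM tetraoctylammonium bromide; AC50 from Hill fits.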

[7] = MultiTox-Fluor Cytotoxicity Assay - LYMP1-003 - Dead Cells (AID 961); conditions: LYMP1-003 lymphoblastoid cells, dead-cell protease fluorescence; series mostly up to 92.2 µM; note: nearly all actives have a fitted effect of over 70% in size; note: potency is the fitted concentration of half-maximal effect
Outline: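 Human lymphoblastoid LYMP1-003 cells (2500/well) were treated with compounds for 16 hr at 37 C in complete medium. Dead-cell protease release was read by bis-AAF-R110 fluorescence (Ex/Em 485/520). AC50 came from Hill fits, normalized to DMSO and 15 uM tetraoctylammonium bromide.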

[8] = MultiTox-Fluor Cytotoxicity Assay - LYMP1-003 - Live Cells (AID 962); conditions: LYMP1-003 lymphoblastoid cells, MultiTox-Fluor live-cell protease fluorescence; series mostly up to 92.2 µM;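 note: 0% = DMSO only and full loss = 92 µM tetraoctylammonium bromide; cytotoxic hits lower the live-cell protease signal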
Outline: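 LYMP1-003 human lymphoblastoid cells (2500/well) in complete medium were preincubated 5 hr at 37 C, then exposed to compounds for 16 hr at 37 C. Live-cell protease cleavage of GF-AFC read by fluorescence (Ex/Em 405/510); AC50 from Hill fits.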

[9] = Cell Viability - LYMP1-003 - Assay at 24 hr (AID 963); conditions: LYMP1-003 lymphoblastoid cell viability; series mostly up to 92.2 µM; note: potency is the fitted concentration of half-maximal effect
Outline: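 Human lymphoblastoid LYMP1-003 cells (2500/well) were rested 5 hr at 37 C, then exposed to compounds in complete medium for 24 hr at 37 C. Cellular ATP was quantified by CellTiter-Glo luminescence, and AC50 values came from Hill fits of concentration-response data.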

[10] = MultiTox-Fluor Cytotoxicity Assay - LYMP1-001 - Dead Cells (AID 946); conditions: LYMP1-001 lymphoblastoid cells, dead-cell protease fluorescence; series mostly up to 92.2 µM;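 note: 0% = DMSO and 100% = tetraoctylammonium bromide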
Outline: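 AC50 from Hill fit of concentration-response; data normalized to DMSO (basal) and 15 uM tetraoctylammonium bromide (100%). LYMP1-001 lymphoblastoid cells, 2500/well, 16 hr compound at 37 C; dead-cell protease fluorescence, Ex/Em 485/520.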

[11] = Cell Viability - LYMP1-002 - Assay at 16 hr (AID 948); conditions: LYMP1-002 lymphoblastoid cell viability; series mostly up to 92.2 µM; note: potency is the fitted concentration of half-maximal effect
Outline: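 ATP luminescence (CellTiter-Glo) was measured after 16 hr compound exposure at 37 C of 2500 lymphoblastoid LYMP1-002 cells per well. Concentration-response curves were fitted with the Hill equation to give AC50.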

[12] = qHTS Assay for Identification of Small Molecule Agonists for Thrombopoietin (TPO) Signaling Pathway (AID 917); conditions: TPO signaling pathway reporter cells, agonist qHTS, stimulated with TPO at its EC50; series mostly up to 38.5 µM; note: % is set by controls: 0 for no effect and ±100 for the full control effect
Outline: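 Reporter: GpIIb promoter–luciferase in murine Ba/F3 expressing human TPO receptor. Pre-starved of IL-3 overnight; compounds with 26 pM TPO, 24 hrs, 37 C/5% CO2; luminescence read.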

[13] = molecular target: Muscarinic acetylcholine receptor M1 (Rattus norvegicus) (UniProt P08482); assay: qHTS Assay for Antagonists of Acetylcholine Muscarinic M1 Receptor: Measurement of IP-One Response (AID 944); conditions: CHO-M1 cells, IP-One HTRF, antagonist mode; series mostly up to 46.1 µM; note: nearly all actives have a fitted effect of over 75% in size
Chain of Muscarinic acetylcholine receptor M1 (Rattus norvegicus) (P08482 whole entry, looked up): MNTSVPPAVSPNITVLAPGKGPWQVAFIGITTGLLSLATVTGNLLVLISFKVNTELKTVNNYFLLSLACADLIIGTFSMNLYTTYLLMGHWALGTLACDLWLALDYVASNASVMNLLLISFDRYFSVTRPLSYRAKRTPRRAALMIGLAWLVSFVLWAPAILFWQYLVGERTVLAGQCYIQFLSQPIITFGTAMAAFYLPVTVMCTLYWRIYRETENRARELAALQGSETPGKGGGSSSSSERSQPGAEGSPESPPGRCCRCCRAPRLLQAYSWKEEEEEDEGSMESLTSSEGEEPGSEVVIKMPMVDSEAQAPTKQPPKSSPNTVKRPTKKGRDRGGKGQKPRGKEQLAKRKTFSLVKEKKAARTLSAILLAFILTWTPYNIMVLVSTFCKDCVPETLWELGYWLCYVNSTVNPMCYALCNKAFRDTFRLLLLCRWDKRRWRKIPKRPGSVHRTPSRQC
Outline: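 CHO cells expressing rat M1 receptor, recovered overnight, were pre-incubated 10 min with compound, then stimulated 30 min with carbachol at EC80 (200 nM) in LiCl-containing buffer, pH 7.4. IP1 accumulation was read by HTRF (620/665 nm).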

[14] = molecular target: Pyruvate kinase PKM (Homo sapiens) (UniProt P14618); assay: qHTS Assay for Activators of Human Muscle Pyruvate Kinase (AID 954; active = well fitted curve in the direction sought with a large enough effect, not every such curve was filed as active;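 note: 0% = uninhibited enzyme and -100% = no enzyme or full thiadiazolimine inhibition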); conditions: purified human muscle pyruvate kinase, luciferase-coupled luminescence, 1 h; series mostly up to 57.5 µM
Chain of Pyruvate kinase PKM (Homo sapiens) (P14618 whole entry, looked up): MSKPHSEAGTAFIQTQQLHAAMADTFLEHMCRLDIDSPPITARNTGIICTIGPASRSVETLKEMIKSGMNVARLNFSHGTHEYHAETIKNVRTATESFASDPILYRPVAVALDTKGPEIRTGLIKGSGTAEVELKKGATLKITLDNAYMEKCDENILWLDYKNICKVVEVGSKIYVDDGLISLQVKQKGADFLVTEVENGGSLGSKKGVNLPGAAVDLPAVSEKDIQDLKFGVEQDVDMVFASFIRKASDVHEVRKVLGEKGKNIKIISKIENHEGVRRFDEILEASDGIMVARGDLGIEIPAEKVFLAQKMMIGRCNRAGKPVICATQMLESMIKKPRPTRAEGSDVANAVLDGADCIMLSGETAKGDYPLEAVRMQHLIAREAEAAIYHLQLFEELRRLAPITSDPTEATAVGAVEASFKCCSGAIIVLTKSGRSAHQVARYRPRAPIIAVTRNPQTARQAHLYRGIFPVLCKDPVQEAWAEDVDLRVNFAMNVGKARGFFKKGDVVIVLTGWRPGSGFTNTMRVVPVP
Outline: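 Luminescence from a luciferase ATP-detection/stop reagent reported PKM2 activity. Reactions contained 0.1 nM purified human enzyme, 0.5 mM PEP, 0.1 mM ADP and 7 mM MgCl2 at pH 7.2, run 1 h at RT.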

[15] = qHTS Assay for Identification of Small Molecule Agonists for Hypoxia Response Element Signaling Pathway (AID 914; active = well fitted activation curve with a large enough effect in the signal ratio, with a control signal flat, not every such curve was filed as active; the % refers to the signal ratio; note: % of control where 0% means no effect); conditions: ME-180 (cervical carcinoma) HRE-bla reporter, beta-lactamase ratio, CoCl2, 17 h; hits give high values
Outline: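 A beta-lactamase reporter under hypoxia response element control in ME-180 cells served as the system. Compound titrations plus EC50 CoCl2 ran 17 h at 37 degrees Celsius; AC50 values were fitted from %Activity.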

[16] = molecular target: Cytochrome P450 2C19 (Homo sapiens) (UniProt P33261); assay: qHTS Assay for Inhibitors and Substrates of Cytochrome P450 2C19 (AID 899); conditions: recombinant CYP2C19, luciferin-H EGE luminescence; series mostly up to 57.1 µM; note: nearly all actives have a fitted effect of over 60% in size; note: potency is the fitted concentration of half-maximal effect
Chain of Cytochrome P450 2C19 (Homo sapiens) (P33261 whole entry, looked up): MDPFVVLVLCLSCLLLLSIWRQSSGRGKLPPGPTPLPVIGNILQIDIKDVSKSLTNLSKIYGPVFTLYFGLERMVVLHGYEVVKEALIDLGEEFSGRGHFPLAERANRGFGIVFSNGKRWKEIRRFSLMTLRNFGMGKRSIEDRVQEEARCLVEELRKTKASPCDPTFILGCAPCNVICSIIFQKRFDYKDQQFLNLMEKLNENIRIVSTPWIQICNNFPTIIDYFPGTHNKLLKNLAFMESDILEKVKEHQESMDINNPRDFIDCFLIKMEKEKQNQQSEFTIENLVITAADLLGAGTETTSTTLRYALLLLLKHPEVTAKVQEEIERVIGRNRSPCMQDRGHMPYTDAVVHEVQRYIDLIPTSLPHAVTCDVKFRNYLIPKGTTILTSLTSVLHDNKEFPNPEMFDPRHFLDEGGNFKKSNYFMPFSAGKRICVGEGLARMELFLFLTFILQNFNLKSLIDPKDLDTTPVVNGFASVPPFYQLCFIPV
Outline: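 5 nM human CYP2C19 with 10uM Luciferin-H EGE (at KM) in 50mM KPO4, compound preincubated 10 min at 37C, then NADPH regeneration for 60 min at 37C. Luciferin read by luminescence after detection reagent; normalized to 57uM ketoconazole as full inhibition.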

[17] = molecular target: Pyruvate kinase (Leishmania mexicana) (UniProt Q27686); assay: qHTS Validation Assay for Inhibitors of Leishmania Mexicana Pyruvate Kinase (AID 945);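 note: 0% = DMSO only neutral control wells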; conditions: purified L. mexicana pyruvate kinase, enzyme activity, E451W mutant enzyme; series mostly up to 57.5 µM
Chain of Pyruvate kinase (Leishmania mexicana) (Q27686 2-499 E452W): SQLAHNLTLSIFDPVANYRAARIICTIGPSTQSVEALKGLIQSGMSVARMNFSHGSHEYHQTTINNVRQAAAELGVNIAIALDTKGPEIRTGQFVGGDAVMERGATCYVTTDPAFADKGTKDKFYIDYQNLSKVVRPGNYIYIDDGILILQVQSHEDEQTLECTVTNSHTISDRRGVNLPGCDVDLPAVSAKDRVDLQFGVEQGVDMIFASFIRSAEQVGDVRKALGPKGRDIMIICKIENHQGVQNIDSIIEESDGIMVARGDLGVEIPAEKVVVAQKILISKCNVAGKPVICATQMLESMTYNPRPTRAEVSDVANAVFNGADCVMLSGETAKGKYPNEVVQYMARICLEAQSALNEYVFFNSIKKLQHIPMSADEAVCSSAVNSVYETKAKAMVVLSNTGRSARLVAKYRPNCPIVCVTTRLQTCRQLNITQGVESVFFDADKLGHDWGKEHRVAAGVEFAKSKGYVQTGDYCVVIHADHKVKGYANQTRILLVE
Outline: (§1)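 Compounds are tested as eight-point concentration series. Reactions contain 0.2 nM LmPYK E451W, 0.5 mM PEP, 0.1 mM ADP, 7 mM MgCl2 and 50 mM KCl at pH 7.2, run 1 h at room temperature, then read by PKLight luminescence.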

[18] = molecular target: Muscarinic acetylcholine receptor M1 (Rattus norvegicus) (UniProt P08482); assay: qHTS Assay for Antagonists of Acetylcholine Muscarinic M1 Receptor: Kinetic Measurement of Intracellular Calcium Response (AID 943); conditions: M1-expressing cells, kinetic intracellular calcium fluorescence; series mostly up to 35.3 µM;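 note: Fluo-4 calcium signal as peak divided by basal fluorescence over 4 min; nearly all actives have a fitted effect of over 75% in size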
Outline: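 CHO cells stably expressing rat M1 were loaded with no-wash Fluo-4 dye for 1 h at 37C, pre-incubated 10 min with compound, then challenged with EC80 carbachol (100 nM final); kinetic calcium read 4 min, peak/basal ratio.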

[19] = molecular target: Pyruvate kinase (Leishmania mexicana) (UniProt Q27686); assay: qHTS Validation Assay for Activators of Leishmania Mexicana Pyruvate Kinase (AID 959); conditions: purified L. mexicana pyruvate kinase, enzyme activity; series mostly up to 57.5 µM
Outline: as §1

C=C(CC)C(=O)c1ccc(OCC(=O)O)c(Cl)c1Cl
active: Potency [2] 50.1 µM | Potency [6] 31.6 µM | Potency [7] 50.1 µM
inactive: outcome [1] | outcome [3] | Potency [4] | Potency [5] | Potency [8] | Potency [9]

CCCCCCc1ccc(O)cc1O
inactive: outcome [1] | Potency [2] | outcome [3] | Potency [10] | Potency [4] | Potency [11] | Potency [5] | Potency [7] | Potency [8] | Potency [9]

CC(C)NC[C@@H](O)COc1cccc2ccccc12
inactive: outcome [1] | outcome [12] | outcome [3] | Potency [13] | outcome [14]

Cc1c(N(C)CS(=O)(=O)O)c(=O)n(-c2ccccc2)n1C
inactive: outcome [1] | activation [15] -4.84% | outcome [3]

CCCn1c(=O)[nH]c(=O)c2[nH]cnc21
inactive: Potency [16] | outcome [12] | outcome [17] | outcome [14]

CCN(CC)CCOC(=O)C(c1ccccc1)C1CCCCC1 (stereo unspecified)
inactive: outcome [1] | outcome [3]

Oc1c(I)cc(Cl)c2cccnc12
inactive: outcome [1] | outcome [3] | Potency [10]
active: Potency [2] 39.8 µM | Potency [6] 31.6 µM

CC(C)(C)CC(C)(C)c1ccc(OCCOCC[N+](C)(C)Cc2ccccc2)cc1
active: Potency [2] 20 µM | Potency [11] 50.1 µM | Potency [9] 50.1 µM
inactive: outcome [1] | outcome [3]

COC1=CC(=O)C[C@@H](C)[C@]12Oc1c(Cl)c(OC)cc(OC)c1C2=O
inactive: outcome [1] | Potency [2] | outcome [3] | Potency [10] | Potency [4] | Potency [11] | Potency [5] | Potency [7] | Potency [8] | Potency [9]

COc1cc(-c2ccc(=O)[nH]n2)ccc1OC(F)F
inactive: Potency [16] | outcome [12] | outcome [18] | outcome [17]

Nc1ccc(C(=O)O)cc1
inactive: outcome [1] | Potency [2] | outcome [3] | Potency [10] | Potency [11] | Potency [5] | Potency [6] | Potency [7] | Potency [8] | Potency [9]

O=c1ccc2ccccc2o1
inactive: outcome [1] | Potency [2] | outcome [3] | Potency [10] | Potency [4] | Potency [11] | Potency [5] | Potency [6] | Potency [7] | Potency [8] | Potency [9]

C[N+]1(CCCCC[N+]2(C)CCCC2)CCCC1
inactive: outcome [1] | outcome [12] | outcome [3] | outcome [18] | Potency [13] | outcome [17] | outcome [14]

O=C(O)c1cc2cc(Cc3cccnc3)ccc2o1
inactive: outcome [1] | outcome [12] | outcome [3] | Potency [13] | outcome [14] | outcome [19]

CCCCC1=NC2(CCCC2)C(=O)N1Cc1ccc(-c2ccccc2-c2nn[nH]n2)cc1
inactive: outcome [1] | outcome [3]

C[C@@H]1CN(CCCn2c3ccccc3c3ccccc32)C[C@H](C)N1
active: Potency [16] 3.16 µM

O=C(COc1ccc(Cl)cc1)N1CCN(Cc2ccc3c(c2)OCO3)CC1
inactive: outcome [1] | outcome [3]
active: Potency [16] 5.01 µM

CC(=O)Oc1ccc(C(c2ccc(OC(C)=O)cc2)c2ccccn2)cc1
inactive: outcome [1] | Potency [2] | outcome [3] | Potency [10] | Potency [4] | Potency [11] | Potency [5] | Potency [6] | Potency [7] | Potency [8] | Potency [9]

Oc1c(Cl)cc(Cl)cc1Sc1cc(Cl)cc(Cl)c1O
inactive: outcome [1] | outcome [3] | Potency [10] | Potency [4] | Potency [11] | Potency [5] | Potency [6] | Potency [7] | Potency [8] | Potency [9]
active: Potency [2] 39.8 µM

OC(CCN1CCCCC1)(c1ccccc1)c1ccccc1
inactive: outcome [1] | outcome [3]

CC/C(=C(/CC)c1ccc(O)cc1)c1ccc(O)cc1
inactive: outcome [1] | Potency [2] | outcome [3] | Potency [4] | Potency [11] | Potency [5] | Potency [7] | Potency [8] | Potency [9]

CC(C)(C(=O)c1cccnc1)c1cccnc1
inactive: activation [15] -12.9%
